SW480 rerep – A quantitative high throughput screen for small molecules that induce DNA re-replication in SW480 colon adenocarcinoma cells; Potency, µM (top dose mostly 46.1 µM), most hits filed as activators; 340,000 tested, 1.8% active; SW480 DNA re-replication, Hoechst DNA content imaging, 48 h; also: nearly all actives have a fitted effect of over 55% in size
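Compounds, transferred as 23 nL by pin tool, were incubated with cells for 48 hr; DNA content per nucleus was then quantified by Hoechst staining and fluorescence plate imaging.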
D3 ag – qHTS of D3 Dopamine Receptor Agonist: qHTS | AID 652048, 2013 | max activation, % | D3R DiscoveRx beta-arrestin cells, luminescence, 90 min | D(3) dopamine receptor (Homo sapiens), P35462 | 410,000 tested, 0.58% active; in the data active = max activation above about 30%
Target sequence (P35462 whole entry, looked up): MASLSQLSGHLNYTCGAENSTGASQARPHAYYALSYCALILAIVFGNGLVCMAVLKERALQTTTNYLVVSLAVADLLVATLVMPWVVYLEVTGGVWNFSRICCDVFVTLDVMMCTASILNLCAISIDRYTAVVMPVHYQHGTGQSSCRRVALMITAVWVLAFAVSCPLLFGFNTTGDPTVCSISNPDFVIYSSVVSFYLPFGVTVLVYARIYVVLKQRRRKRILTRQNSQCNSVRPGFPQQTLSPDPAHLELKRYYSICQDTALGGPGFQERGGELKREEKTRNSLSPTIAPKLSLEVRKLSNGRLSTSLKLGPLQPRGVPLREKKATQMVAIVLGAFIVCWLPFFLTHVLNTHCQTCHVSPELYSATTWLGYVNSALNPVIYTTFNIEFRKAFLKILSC
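Agonist mode: compounds and dopamine controls were applied to plated cells for 90 min at 37 degrees C after an overnight attachment at 1500 cells/well. Luminescent read-out followed 30 - 60 minutes at room temperature with DiscoveRx detection reagent.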
MCF10A rerep – A quantitative high throughput screen for small molecules that induce DNA re-replication in MCF 10a normal breast cells; AID 624296, 2012; 350,000 tested, 2.9% active; MCF 10A DNA re-replication, Hoechst nuclear intensity, 48 h; Potency, µM (series often up to 46.1 µM), hits mostly activators; also: nearly all actives have a fitted effect of over 50% in size
KB-V1 cytotox – qHTS assay for MDR1-selective chemotherapeutics: Primary screen using the drug-selected MDR subline cells KB-V1; 400,000 tested, 3.4% active; AID 1347076, 2019; Potency, µM (highest dose often 46.1 µM), actives largely listed as cytotoxic; KB-V1 MDR cells viability, CellTiter-Glo, 72 h; also: nearly all actives have a fitted effect of over 60% in size
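In this primary screen, KB-V1 cells overexpressing P-gp are incubated with library compounds (lowest to highest concentration) for 72 h at 37 degrees C before a luminescent ATP viability read.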
KB-3-1 cytotox – qHTS assay for MDR1-selective chemotherapeutics: Primary screen using the parental adenocarcinoma cell KB-3-1; KB-3-1 viability, CellTiter-Glo ATP luminescence, 72 h; Potency, µM (highest dose often 46.1 µM), actives largely listed as cytotoxic; 400,000 tested, 1.4% active; also: nearly all actives have a fitted effect of over 60% in size
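Multi-concentration cytotoxicity screen in KB-3-1 cells grown in DMEM lacking phenol red with 10% FBS. After 72 h at 37 °C with compound, ATP-dependent luminescence was recorded.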
D3 antag – qHTS of D3 Dopamine Receptor Antagonist: qHTS; D(3) dopamine receptor (Homo sapiens), P35462; D3R cells, DiscoveRx beta-arrestin luminescence, antagonist mode; active compounds read low; max response, negative = inhibition, %; 360,000 tested, 2.5% active; AID 652054, 2013; in the data active = max response below about -50%; inconclusive = no clear call, values can overlap the other calls
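Cells expressing the human receptor were seeded at 1500 cells/well, incubated overnight at 37 degrees C in 5% CO2, then exposed to library compounds with dopamine controls for 90 minutes at 37 degrees C before luminescent detection.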
Of the large screens only hits and unclear results are named; the others gave an inactive call. A selection: hits, their analogues and other compounds. The true share with any hit is near 8.9%. Unless noted, calls follow the shape of the dose curve; as a rule, active = well fitted curve in the direction sought with a large enough effect; inconclusive = small, poorly fitted or top-dose-only effect, or another doubt; inactive = no such curve, though single readings can be large; an effect the other way counts as inactive or inconclusive.

COc1ccc(C(c2c(O)cc(C)n(Cc3ccco3)c2=O)N2CCN(c3ccccc3)CC2)cc1 (centres undefined)	none (no result: SW480 rerep, MCF10A rerep, D3 antag)
OC[C@]1(O)OC[C@@H](O)[C@H](O)[C@@H]1O	none (no result: SW480 rerep, MCF10A rerep, KB-V1 cytotox, KB-3-1 cytotox, D3 antag)
O=C1CCCN1c1ccc(S(=O)(=O)Nc2ccc3c(c2)OCCO3)cc1	KB-V1 cytotox 18.4µM, KB-3-1 cytotox 18.4µM
CC(=O)Oc1ccc2c(=O)c(Oc3ccccc3)coc2c1OC(C)=O	SW480 rerep inconclusive, MCF10A rerep inconclusive, KB-V1 cytotox 13µM, KB-3-1 cytotox inconclusive
CCN(CC)C(=O)CSc1nc(-c2cccs2)cc(-c2cccs2)c1C#N	MCF10A rerep inconclusive, KB-V1 cytotox 18µM
COc1ccccc1CNc1nc(-c2ccco2)nn1S(=O)(=O)c1ccc(C)cc1	none (no result: SW480 rerep, MCF10A rerep, D3 antag)
CC(C)(C)C1CCc2onc(C(=O)N3CCOCC3)c2C1 (centres undefined)	KB-V1 cytotox 21µM
COc1ccc(/C=C/C(=O)NC(=S)NNC(=O)c2c(-c3ccccc3)noc2C)cc1	KB-V1 cytotox 7.31µM, KB-3-1 cytotox inconclusive
CCOC(=O)C1=C(C)NC2=C(C(=O)CC(c3cccs3)C2)C1c1cccs1 (centres undefined)	SW480 rerep inconclusive, MCF10A rerep 20µM, KB-V1 cytotox 14.6µM, KB-3-1 cytotox 5.8µM, D3 antag -82.0
CC(=O)OC[C@H]1O[C@@H](Oc2cc3ccc(=O)oc3cc2OC(C)=O)[C@H](OC(C)=O)[C@@H](OC(C)=O)[C@@H]1OC(C)=O	SW480 rerep 21µM
c1cncc(-c2csc(-c3cccnc3)n2)c1	none
CCCCNC(=O)c1sc(=S)n2c1[nH]c(=O)c1ccccc12	MCF10A rerep inconclusive, D3 antag -50
COc1ccc(CNc2nc3c(c(=O)n(Cc4ccc(Br)cc4)c(=O)n3C)n2C)cc1	MCF10A rerep inconclusive, KB-V1 cytotox 9.2µM, KB-3-1 cytotox inconclusive
COc1ccc2[nH]c3c(c2c1)CNCC3	none (no result: SW480 rerep, MCF10A rerep)
COc1ccc(NC(=S)NCCc2ccccc2OC)c(OC)c1	KB-V1 cytotox 21µM, KB-3-1 cytotox inconclusive
COc1ccccc1N1CCN(CCCNC(=O)C2CCCN(c3ncnc4c3nc3n4CCCCC3)C2)CC1 (centres undefined)	D3 antag -104
N=c1c(C(=O)NCc2ccc3c(c2)OCO3)cc2c(=O)n3ccccc3nc2n1CC1CCCO1 (centres undefined)	SW480 rerep 23µM, MCF10A rerep inconclusive, KB-3-1 cytotox inconclusive
Cc1c(C(=O)OCC(C)C)[nH]c2c1C(=O)CC(c1ccco1)C2 (centres undefined)	SW480 rerep 0.517µM, MCF10A rerep 18.4µM, KB-V1 cytotox inconclusive, D3 antag -53.3
Cc1csc2cc(-c3cccc([N+](=O)[O-])c3)c(-c3cccc([N+](=O)[O-])c3)c[n+]12	D3 antag -61
Cc1ccc(Cn2ccc(NC(=O)c3cc(-c4ccccc4)on3)n2)cc1	none
CCC(C(=O)NC1CCCC1)N(C(=O)Cn1nnc(-c2ccc(C)o2)n1)C(C)(C)C (centres undefined)	KB-V1 cytotox 1.16µM
CCOC(=O)c1c(NC(=O)COC(=O)CNC(=O)c2ccc(Cl)cc2Cl)sc(C(=O)N(C)C)c1C	SW480 rerep inconclusive
Cc1ccccc1NC(=O)/C(C#N)=C/c1ccsc1	MCF10A rerep inconclusive
Cc1ccc(C(=O)Nc2ccc(C(=O)OCc3cc(=O)n4c5c(sc4n3)CCCC5)cc2)cc1	none (no result: SW480 rerep, MCF10A rerep, KB-V1 cytotox, KB-3-1 cytotox, D3 antag)
COc1ccccc1OC(=O)CCN1c2ccccc2Sc2ccccc21	none

Assay outcomes deposited in PubChem by National Center for Advancing Translational Sciences (NCATS).
